Assay results as given in the supplement of paper PMC3414501.
Where a name gives a salt, the structure may show the parent alone.

system: S. cerevisiae AD1-9 (efflux-pump deficient), vegetative growth in YPD; assay: growth sensitivity score (doubling time z-score vs DMSO controls); higher = slower growth, strongly negative scores also mark growth inhibition (complete suppression), active = hit call of the paper
How it was run: (§1)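 Saccharomyces cerevisiae strains BY4741 and AD1-9 were seeded in rich medium in microtiter plates at an OD600 of 0.065. Compounds were added at a 1:100 dilution of DMSO stock. Optical density was read every 15 min for 24 hours on a Tecan GENios reader. Average doubling time was the time taken to reach a set generation point divided by generation number, and the growth sensitivity score was (compound mean − DMSO-control mean)/DMSO-control SD, using eight DMSO controls per experiment.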

| SMILES | growth sensitivity score |
| --- | --- |
| CCn1cc(C(=O)O)c(=O)c2cc(F)c(N3CCN(C)CC3)cc21 [Pefloxacin mesylate] (stock concentration (mM, diluted 1:100): 7.9) | 3.65 (active) |
| COc1ccc2[nH]c([S+]([O-])Cc3ncc(C)c(OC)c3C)nc2c1 (stereo unspecified) [Omeprazole] (stock concentration (mM, diluted 1:100): 10) | -3.25 |
| CC[C@@]1(O)C(=O)OCc2c1cc1n(c2=O)Cc2cc3c(CN(C)C)c(O)ccc3nc2-1 [Topotecan hydrochloride] (stock concentration (mM, diluted 1:100): 9.2) | 4.71 (active) |
| O=C(O[C@@H]1C[C@@H]2C[C@H]3C[C@H](C1)N2CC3=O)c1c[nH]c2ccccc12 [Dolasetron mesylate] (stock concentration (mM, diluted 1:100): 10.4) | -0.71 (inactive) |
| CN1CCN(C2=Nc3cc(F)ccc3Cc3ccccc32)CC1 [Fluperlapine] (stock concentration (mM, diluted 1:100): 10) | 2.12 (active) |
| CC(C)(O)c1ccccc1CC[C@@H](SCC1(CC(=O)O)CC1)c1cccc(/C=C/c2ccc3ccc(Cl)cc3n2)c1 [Montelukast] (stock concentration (mM, diluted 1:100): 9.6) | 0.91 (inactive) |

system: S. cerevisiae BY4741 (wild-type), vegetative growth in YPD; assay: as above
How it was run: as §1

| SMILES | growth sensitivity score |
| --- | --- |
| Cc1c(C(=O)NN2CCCCC2)nn(-c2ccc(Cl)cc2Cl)c1-c1ccc(I)cc1 (stock concentration (mM, diluted 1:100): 10) | -2.45 |
| CCN1CCN(c2cc3c(cc2F)c(=O)c(C(=O)O)cn3C2CC2)CC1 [Enrofloxacin] (stock concentration (mM, diluted 1:100): 10) | 3.15 (active) |
| CN(C)CC/C=C1/c2ccccc2COc2ccc(CC(=O)O)cc21 [Olopatadine hydrochloride] (stock concentration (mM, diluted 1:100): 12.7) | -0.74 (inactive) |
| CC(C)OC(=O)CCC/C=C\C[C@@H]1[C@@H](CC[C@@H](O)CCc2ccccc2)[C@H](O)C[C@@H]1O [Latanoprost] (stock concentration (mM, diluted 1:100): 10.3) | 0.43 (inactive) |
| Nc1c2c(nc3c1CCC3)CCCC2 [Amiridine] (stock concentration (mM, diluted 1:100): 10) | 4.93 (active) |
| N[C@@H](C(=O)N[C@@H]1C(=O)N2C(C(=O)O)=C(Cl)CS[C@H]12)c1ccccc1 [Cefaclor] (stock concentration (mM, diluted 1:100): 10) | 0.84 (inactive) |
| C=C1/C(=C\C=C2/CCC[C@]3(C)[C@@H]([C@H](C)/C=C/[C@@H](O)C4CC4)CC[C@@H]23)C[C@@H](O)C[C@@H]1O [Calcipotriol] (stock concentration (mM, diluted 1:100): 10.1) | -0.31 (inactive) |
| C[C@@H]1C[C@H]2[C@@H]3CCC4=CC(=O)C=C[C@]4(C)[C@@]3(F)[C@@H](O)C[C@]2(C)[C@H]1C(=O)CO [Desoximetasone] (stock concentration (mM, diluted 1:100): 10) | 1.97 (inactive) |
| Nc1ccc2cn[nH]c2c1 [6-Aminoindazole] (stock concentration (mM, diluted 1:100): 10) | -0.64 (inactive) |
| CCOc1cc(CC(=O)N[C@@H](CC(C)C)c2ccccc2N2CCCCC2)ccc1C(=O)O [Repaglinide] (stock concentration (mM, diluted 1:100): 10) | 2.53 (active) |
| CC(CCCCC(=O)Nc1ccc(C(F)(F)F)cc1)NCCc1cnc[nH]1 (stereo unspecified) (stock concentration (mM, diluted 1:100): 10) | -0.06 (inactive) |
| CCc1oc2ccccc2c1C(=O)c1cc(Br)c(O)c(Br)c1 [Benzbromarone] (stock concentration (mM, diluted 1:100): 10) | 72.3 (active) |
| NC1CCN(c2cccc(Cl)n2)CC1 (stock concentration (mM, diluted 1:100): 10) | -0.16 (inactive) |
| NC(=O)N1c2ccccc2CC(=O)c2ccccc21 [Trileptal] (stock concentration (mM, diluted 1:100): 10) | 1.24 (inactive) |
| CN(C)CC[C@@H](c1ccc(Br)cc1)c1ccccn1 [Dexbrompheniramine maleate] (stock concentration (mM, diluted 1:100): 7.3) | -1.48 (inactive) |
